# Measured values taken from PubChem BioAssay (NCI).
# Compounds without any hit were thinned out: in the full panel of roughly 79,000, 15% have a hit. Unmarked numbers belong to inactive results. Calls of active or inactive are those of the source. Cut-off read from the data, not from the text of the source: active = growth inhibition above about 70%; inactive = the rest.
# Key:
# [1] = NCI Yeast Anticancer Drug Screen. Data for the rad52 strain (AID 147);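 note: 0% = growth of vehicle-treated control cultures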; conditions: S. cerevisiae rad52 mutant growth inhibition, active compounds read high
# Summary of the method: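 Genetically altered yeast (DNA damage repair defect) treated with compound; inhibition calculated relative to vehicle.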
# [2] = NCI Yeast Anticancer Drug Screen. Data for the wt1 strain (AID 149);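 note: 0% = growth of vehicle-treated wt1 cultures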; conditions: S. cerevisiae wt1 strain (SPY 50644) growth inhibition, active compounds read high
# Summary of the method: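 Measured: growth of wt1 yeast under compound versus vehicle treatment, reported as inhibition.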
# [3] = NCI Yeast Anticancer Drug Screen. Data for the rad50EPP+ strain (AID 151);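 note: 0% = growth of vehicle-treated control cultures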; conditions: S. cerevisiae rad50 mutant strain, active compounds read high
# Summary of the method: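 Strain rad50EPP+; compound exposure; % growth inhibition vs vehicle.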
# [4] = NCI Yeast Anticancer Drug Screen. Data for the mgt1 strain (AID 153); conditions: S. cerevisiae mgt1 mutant growth inhibition, active compounds read high
# Summary of the method: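 Read-out: yeast growth inhibition vs vehicle control. Strain mgt1, drawn from a panel altered in DNA damage repair or cell cycle control.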
# [5] = NCI Yeast Anticancer Drug Screen. Data for the mec2-1 strain (AID 157); conditions: S. cerevisiae mec2-1 strain, active compounds read high
# Summary of the method: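 Cells of the genetically defined mec2-1 yeast strain are incubated with test compound. Inhibition of growth is calculated against vehicle-treated controls.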
# [6] = NCI Yeast Anticancer Drug Screen. Data for the rad14 strain (AID 159);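 note: 0% = growth of vehicle-treated control cultures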; conditions: S. cerevisiae rad14 strain growth inhibition, active compounds read high
# Summary of the method: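 Here, inhibition of yeast growth was measured after compound exposure, using a strain with a genetic defect in DNA damage repair and vehicle-treated cultures as the reference.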
# [7] = NCI Yeast Anticancer Drug Screen. Data for the sgs1 mgt1 strain (AID 161);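 note: 0% = growth of cultures given vehicle only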; conditions: S. cerevisiae sgs1 mgt1 strain, active compounds read high
# Summary of the method: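 Read-out: growth inhibition vs vehicle controls. Cells: mutant yeast strain deficient in DNA damage repair.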
# [8] = NCI Yeast Anticancer Drug Screen. Data for the CLN2oe strain (AID 163);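 note: 0% = growth of vehicle-only control cultures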; conditions: S. cerevisiae CLN2oe strain, active compounds read high
# Summary of the method: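 Strain altered in cell-cycle control, incubated with compound; growth compared to solvent-treated controls.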
# [9] = NCI Yeast Anticancer Drug Screen. Data for the cln2 rad14 strain (AID 165);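 note: 0% = growth equal to vehicle treated cultures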; conditions: S. cerevisiae cln2 rad14 strain, active compounds read high
# Summary of the method: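 The screen exposed genetically defined yeast (cln2 rad14) to test compounds and scored growth inhibition relative to vehicle-treated controls.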
# [10] = NCI Yeast Anticancer Drug Screen. Data for the bub3 strain (AID 167); conditions: S. cerevisiae bub3 mutant strain, active compounds read high
# Summary of the method: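 Whole-cell yeast assay. The mutant strain was incubated with compounds, and growth inhibition was determined by comparison with vehicle-treated cells.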
# [11] = NCI Yeast Anticancer Drug Screen. Data for the mlh1 strain (AID 171);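 note: 0% = growth of vehicle-treated control cultures of the same strain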; conditions: S. cerevisiae mlh1 strain growth inhibition, active compounds read high
# Summary of the method: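 Yeast screen: mutant strain plus compound, growth scored against vehicle control wells.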
# [12] = NCI Yeast Anticancer Drug Screen. Data for the sgs1 strain (AID 173);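 note: 0% = growth of vehicle-only control cultures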; conditions: S. cerevisiae sgs1 mutant, active compounds read high
# Summary of the method: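 Inhibition of yeast growth served as the measure. The mutant strain was treated with each compound, and growth was normalised to cultures receiving vehicle alone.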
# [13] = NCI Yeast Anticancer Drug Screen. Data for the mlh1 rad18 strain (AID 175); conditions: S. cerevisiae mlh1 rad18 strain growth inhibition, active compounds read high
# Summary of the method: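 Compound-treated yeast growth, normalised to vehicle controls. Strain bears defined DNA repair mutations.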
# [14] = NCI Yeast Anticancer Drug Screen. Data for the rad18 strain (AID 177); conditions: S. cerevisiae rad18 mutant growth inhibition, active compounds read high
# Summary of the method: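 Inhibition values reflect reduced yeast growth compared with vehicle-treated controls, using a strain engineered with a DNA damage repair defect.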
# [15] = NCI Yeast Anticancer Drug Screen. Data for the rad50 strain (AID 155);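 note: 0% = growth of vehicle-only cultures of the same strain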; conditions: S. cerevisiae rad50 strain growth inhibition, active compounds read high
# Summary of the method: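 Growth of the mutant yeast was measured after compound exposure and referenced to vehicle-treated cultures.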
# [16] = NCI Yeast Anticancer Drug Screen. Data for the wt2 strain (AID 169);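 note: 0% = growth of vehicle-treated yeast cultures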; conditions: S. cerevisiae wt2 strain growth inhibition, active compounds read high
# Summary of the method: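 Steps: yeast strain treated with compound; growth recorded; inhibition calculated relative to cultures given vehicle alone.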
# [17] = at 5.0 µM (retest, dose inferred, filed as 0.5)
# [18] = at 50.0 µM (retest, dose inferred, filed as 5.0)
smiles,measurement,setting,value
O=C1C=C(N2CCN(c3ccccn3)CC2)C(=O)c2c(O)ccc(O)c21,growth inhibition,[1]; at 1.2 µM,3%
same,growth inhibition,[1]; at 3.7 µM,8%
same,growth inhibition,[1]; at 11.0 µM,19%
same,growth inhibition,[1]; at 33.0 µM,33%
same,growth inhibition,[1]; at 100.0 µM,45%
same,growth inhibition,[2]; at 1.2 µM,10%
same,growth inhibition,[2]; at 3.7 µM,13%
same,growth inhibition,[2]; at 11.0 µM,15%
same,growth inhibition,[2]; at 33.0 µM,21%
same,growth inhibition,[2]; at 100.0 µM,26%
same,growth inhibition,[3]; at 1.2 µM,-4%
same,growth inhibition,[3]; at 3.7 µM,-3%
same,growth inhibition,[3]; at 11.0 µM,4%
same,growth inhibition,[3]; at 33.0 µM,17%
same,growth inhibition,[3]; at 100.0 µM,26%
same,growth inhibition,[4]; at 1.2 µM,5%
same,growth inhibition,[4]; at 3.7 µM,8%
same,growth inhibition,[4]; at 11.0 µM,14%
same,growth inhibition,[4]; at 33.0 µM,20%
same,growth inhibition,[4]; at 100.0 µM,47%
same,growth inhibition,[5]; at 1.2 µM,7%
same,growth inhibition,[5]; at 3.7 µM,8%
same,growth inhibition,[5]; [17],-17%
same,growth inhibition,[5]; at 11.0 µM,10%
same,growth inhibition,[5]; at 33.0 µM,19%
same,growth inhibition,[5]; [18],84% (active)
same,growth inhibition,[5]; at 50.0 µM,65.2%
same,growth inhibition,[5]; at 100.0 µM,27%
same,growth inhibition,[6]; at 1.2 µM,9%
same,growth inhibition,[6]; at 3.7 µM,14%
same,growth inhibition,[6]; at 11.0 µM,29%
same,growth inhibition,[6]; at 33.0 µM,69%
same,growth inhibition,[6]; at 100.0 µM,87% (active)
same,growth inhibition,[7]; [17],8%
same,growth inhibition,[7]; [18],91% (active)
same,growth inhibition,[7]; at 50.0 µM,82.7% (active)
same,growth inhibition,[8]; at 1.2 µM,11%
same,growth inhibition,[8]; at 3.7 µM,7%
same,growth inhibition,[8]; at 11.0 µM,13%
same,growth inhibition,[8]; at 33.0 µM,21%
same,growth inhibition,[8]; at 100.0 µM,21%
same,growth inhibition,[9]; [17],-6%
same,growth inhibition,[9]; [18],15%
same,growth inhibition,[9]; at 50.0 µM,25.9%
same,growth inhibition,[10]; at 1.2 µM,4%
same,growth inhibition,[10]; at 3.7 µM,3%
same,growth inhibition,[10]; [17],5%
same,growth inhibition,[10]; at 11.0 µM,10%
same,growth inhibition,[10]; at 33.0 µM,23%
same,growth inhibition,[10]; [18],71% (active)
same,growth inhibition,[10]; at 50.0 µM,88.8% (active)
same,growth inhibition,[10]; at 100.0 µM,34%
same,growth inhibition,[11]; at 1.2 µM,7%
same,growth inhibition,[11]; at 3.7 µM,12%
same,growth inhibition,[11]; at 11.0 µM,21%
same,growth inhibition,[11]; at 33.0 µM,42%
same,growth inhibition,[11]; at 100.0 µM,75% (active)
same,growth inhibition,[12]; at 1.2 µM,8%
same,growth inhibition,[12]; at 3.7 µM,11%
same,growth inhibition,[12]; at 11.0 µM,22%
same,growth inhibition,[12]; at 33.0 µM,63%
same,growth inhibition,[12]; at 100.0 µM,82% (active)
same,growth inhibition,[13]; [17],10%
same,growth inhibition,[13]; [18],94% (active)
same,growth inhibition,[13]; at 50.0 µM,72.5% (active)
same,growth inhibition,[14]; at 1.2 µM,1%
same,growth inhibition,[14]; at 3.7 µM,4%
same,growth inhibition,[14]; at 11.0 µM,17%
same,growth inhibition,[14]; at 33.0 µM,46%
same,growth inhibition,[14]; at 100.0 µM,68%
CC(C)(C)c1ccc(NS(=O)(=O)c2ccc(N)cc2)cc1,growth inhibition,[1]; at 1.2 µM,-1%
same,growth inhibition,[1]; at 3.7 µM,-1%
same,growth inhibition,[1]; at 11.0 µM,1%
same,growth inhibition,[1]; at 33.0 µM,6%
same,growth inhibition,[1]; at 100.0 µM,46%
same,growth inhibition,[2]; at 1.2 µM,1%
same,growth inhibition,[2]; at 3.7 µM,2%
same,growth inhibition,[2]; at 11.0 µM,3%
same,growth inhibition,[2]; at 33.0 µM,3%
same,growth inhibition,[2]; at 100.0 µM,12%
same,growth inhibition,[3]; at 1.2 µM,4%
same,growth inhibition,[3]; at 3.7 µM,8%
same,growth inhibition,[3]; at 11.0 µM,10%
same,growth inhibition,[3]; at 33.0 µM,11%
same,growth inhibition,[3]; at 100.0 µM,14%
same,growth inhibition,[4]; at 1.2 µM,0%
same,growth inhibition,[4]; at 3.7 µM,-1%
same,growth inhibition,[4]; at 11.0 µM,1%
same,growth inhibition,[4]; at 33.0 µM,2%
same,growth inhibition,[4]; at 100.0 µM,28%
same,growth inhibition,[15]; at 1.2 µM,4%
same,growth inhibition,[15]; at 3.7 µM,3%
same,growth inhibition,[15]; [17],0%
same,growth inhibition,[15]; at 11.0 µM,14%
same,growth inhibition,[15]; at 33.0 µM,9%
same,growth inhibition,[15]; [18],-22%
same,growth inhibition,[15]; at 50.0 µM,98.3% (active)
same,growth inhibition,[15]; at 100.0 µM,37%
same,growth inhibition,[5]; at 1.2 µM,4%
same,growth inhibition,[5]; at 3.7 µM,4%
same,growth inhibition,[5]; [17],6%
same,growth inhibition,[5]; at 11.0 µM,6%
same,growth inhibition,[5]; at 33.0 µM,7%
same,growth inhibition,[5]; [18],-5%
same,growth inhibition,[5]; at 50.0 µM,94.3% (active)
same,growth inhibition,[5]; at 100.0 µM,38%
same,growth inhibition,[8]; at 1.2 µM,4%
same,growth inhibition,[8]; at 3.7 µM,2%
same,growth inhibition,[8]; at 11.0 µM,1%
same,growth inhibition,[8]; at 33.0 µM,4%
same,growth inhibition,[8]; at 100.0 µM,19%
same,growth inhibition,[9]; [17],34%
same,growth inhibition,[9]; [18],-111%
same,growth inhibition,[9]; at 50.0 µM,98.4% (active)
same,growth inhibition,[10]; at 1.2 µM,0%
same,growth inhibition,[10]; at 3.7 µM,5%
same,growth inhibition,[10]; [17],28%
same,growth inhibition,[10]; at 11.0 µM,9%
same,growth inhibition,[10]; at 33.0 µM,18%
same,growth inhibition,[10]; [18],-8%
same,growth inhibition,[10]; at 50.0 µM,95.8% (active)
same,growth inhibition,[10]; at 100.0 µM,12%
same,growth inhibition,[16]; at 1.2 µM,0%
same,growth inhibition,[16]; at 3.7 µM,1%
same,growth inhibition,[16]; at 11.0 µM,1%
same,growth inhibition,[16]; at 33.0 µM,4%
same,growth inhibition,[16]; at 100.0 µM,41%
same,growth inhibition,[11]; at 1.2 µM,5%
same,growth inhibition,[11]; at 3.7 µM,3%
same,growth inhibition,[11]; at 11.0 µM,7%
same,growth inhibition,[11]; at 33.0 µM,-13%
same,growth inhibition,[11]; at 100.0 µM,48%
same,growth inhibition,[12]; at 1.2 µM,3%
same,growth inhibition,[12]; at 3.7 µM,6%
same,growth inhibition,[12]; at 11.0 µM,14%
same,growth inhibition,[12]; at 33.0 µM,17%
same,growth inhibition,[12]; at 100.0 µM,60%
same,growth inhibition,[13]; [17],-5%
same,growth inhibition,[13]; [18],-5%
same,growth inhibition,[13]; at 50.0 µM,97.2% (active)
same,growth inhibition,[14]; at 1.2 µM,3%
same,growth inhibition,[14]; at 3.7 µM,3%
same,growth inhibition,[14]; at 11.0 µM,15%
same,growth inhibition,[14]; at 33.0 µM,23%
same,growth inhibition,[14]; at 100.0 µM,54%
